Data published in a collection of fitness landscapes (doi:10.1016/j.celrep.2020.107928).
Over roughly 81,000 sequences, “one-hybrid fitness for binding NBS DNA” has its median near -0.1; the highest 2% begin near 0.36. The sample as a whole holds a higher share of the highest values than the screen did.

B1: Caulobacter ParB omega fusion; a variant is named by its letters at X, in order, B8GW30 (parent)
chain: MESVVVGEPGMSEGRRGLGRGLSALLGEVDAAPAQAPGEQLGGSREAPIEILQRNPDQPRRTFREEDLEDLSNSIREKGVLQPILVRPSPDTAGEYQIVAGERAWRAAQRAGLKTVPIMVRELDDLAVLEIGIIENVQRADLNVLEEALSYKVLMEKFERTQENIAQTIGKSXSHVANXMRLLXLPDEVQSYLVSGELTAXHARAIAAAADPVALAKQIIEGGLSVRETEALARKAPNLSAGKSKGGRPPRVKDTDTQALESDLSSVLGLDVSIDHRGSTGTLTITYATLEQLDDLCNRLTRGI

Variants of: B1
Experiment: one-hybrid fitness for binding NBS DNA (the Noc-binding site; scaled: cognate 1, non-cognate 0); higher = stronger binding
Details: with NBS DNA site
In short: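 On M9-minus-histidine containing 0.1 mM IPTG and 5 mM 3-AT, E. coli USO cells with a HIS3 reporter, site 19 bp from the promoter, grew 48 hours at 37°C to select Caulobacter ParB libraries randomised at four specificity codons. Plasmids from before and after were Illumina-sequenced, with three replicate libraries pooled and variants under 10 reads left out. Fitness is the log change in variant-to-wild-type read ratio, rescaled against cognate and non-cognate.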

| Variant | one-hybrid fitness for binding NBS DNA |
| --- | --- |
| LDCV | ≤ 0.2 |
| DSPG | ≤ 0.2 |
| EQLY | ≤ 0.2 |
| TMSQ | ≤ 0.2 |
| VICL | ≤ 0.2 |
| MMNR | ≤ 0.2 |
| KRPT | 0.305 |
| KRRT | 0.674 |
| NRRT | ≤ 0.2 |
| KCIT | ≤ 0.2 |
| KCRT | 0.315 |
| NRCT | ≤ 0.2 |
| KRYT | 0.613 |
| KRCD | ≤ 0.2 |
| KRCT | 0.558 |
| KCYT | ≤ 0.2 |
| DRYT | ≤ 0.2 |
| KRIT | 0.481 |
| FRGT | ≤ 0.2 |
| HAIS | ≤ 0.2 |
| WVIG | ≤ 0.2 |
| TARF | ≤ 0.2 |
| LMCG | ≤ 0.2 |
| PVMR | ≤ 0.2 |

| Variant | one-hybrid fitness for binding NBS DNA |
| --- | --- |
| SKSN | ≤ 0.2 |
| CRIR | ≤ 0.2 |
| HDNF | ≤ 0.2 |
| TALC | ≤ 0.2 |
| MHTW | ≤ 0.2 |
| KRWT | 0.669 |
| KRQP | ≤ 0.2 |
| KRLT | 0.469 |
| KCLT | ≤ 0.2 |
| KRQT | 0.513 |
| KCQT | ≤ 0.2 |
| NRWT | ≤ 0.2 |
| KPLT | ≤ 0.2 |
| KPWT | ≤ 0.2 |
| ELNV | ≤ 0.2 |
| NLKK | ≤ 0.2 |
| FRPG | ≤ 0.2 |
| HKCG | ≤ 0.2 |
| PFLC | ≤ 0.2 |
| RHYR | 0.387 |
| RHRR | 0.656 |
| RHHP | ≤ 0.2 |
| RHWR | 0.256 |
| RHQR | 0.448 |

| Variant | one-hybrid fitness for binding NBS DNA |
| --- | --- |
| RHPR | ≤ 0.2 |
| RHIR | ≤ 0.2 |
| RHHR | 0.447 |
| RHHH | ≤ 0.2 |
| RHLR | 0.329 |
| EMNR | ≤ 0.2 |
| WDGG | ≤ 0.2 |
| QAEP | ≤ 0.2 |
| ADMS | ≤ 0.2 |
| PVLV | ≤ 0.2 |
| NCEV | ≤ 0.2 |
| SRIS | ≤ 0.2 |
| DRYY | ≤ 0.2 |
| RHGP | ≤ 0.2 |
| RHSR | 0.448 |
| RHSD | ≤ 0.2 |
| RHGR | 0.403 |
| RHSH | ≤ 0.2 |
| RHGH | ≤ 0.2 |
| MNYT | ≤ 0.2 |
| VDVI | ≤ 0.2 |
| YLRS | ≤ 0.2 |
| PAHQ | ≤ 0.2 |
| SSQC | ≤ 0.2 |

| Variant | one-hybrid fitness for binding NBS DNA |
| --- | --- |
| FTTS | ≤ 0.2 |
| SMHC | ≤ 0.2 |
| QTPS | 0.314 |
| QSLS | 0.263 |
| QPLS | ≤ 0.2 |
| QTCP | ≤ 0.2 |
| QTCN | ≤ 0.2 |
| QTIS | 0.398 |
| QTYS | 0.507 |
| QTCS | 0.495 |
| QTIP | ≤ 0.2 |
| QCLS | 0.382 |
| QTIH | 0.221 |
| CPTM | ≤ 0.2 |
| DVLM | ≤ 0.2 |
| WVEG | ≤ 0.2 |
| TFRM | ≤ 0.2 |
| MYPF | ≤ 0.2 |
| EAVR | ≤ 0.2 |
| PVAE | ≤ 0.2 |
| QTWP | ≤ 0.2 |
| QTES | 0.317 |
| QTRS | 0.811 |
| QTQN | ≤ 0.2 |

| Variant | one-hybrid fitness for binding NBS DNA |
| --- | --- |
| QMCS | 0.38 |
| QMCD | ≤ 0.2 |
| QTWN | ≤ 0.2 |
| QTQP | ≤ 0.2 |
| QTQS | 0.504 |
| QMCP | ≤ 0.2 |
| QTWS | 0.444 |
| NTRS | ≤ 0.2 |
| MSSN | ≤ 0.2 |
| FFKL | ≤ 0.2 |
| LPTN | ≤ 0.2 |
| HFHL | ≤ 0.2 |
| QSEF | ≤ 0.2 |
| TASS | ≤ 0.2 |
| DAGG | ≤ 0.2 |
| DEKT | ≤ 0.2 |
| QTLS | 0.426 |
| QTLD | ≤ 0.2 |
| QPCS | ≤ 0.2 |
| QCCS | 0.393 |
| QSCS | 0.296 |
| QTLP | ≤ 0.2 |
| ERTA | ≤ 0.2 |
| TLTL | ≤ 0.2 |

| Variant | one-hybrid fitness for binding NBS DNA |
| --- | --- |
| EMRG | ≤ 0.2 |
| RSDS | ≤ 0.2 |
| RSND | ≤ 0.2 |
| RLDS | ≤ 0.2 |
| RMDS | ≤ 0.2 |
| RMNS | 0.481 |
| RLND | ≤ 0.2 |
| RLNS | 0.493 |
| RFNS | 0.331 |
| RSNS | 0.508 |
| RMNP | ≤ 0.2 |
| RCNS | 0.557 |
| RPNS | ≤ 0.2 |
| PYGH | ≤ 0.2 |
| TCDT | ≤ 0.2 |
| SICL | ≤ 0.2 |
| ITNT | ≤ 0.2 |
| QLLN | ≤ 0.2 |
| QPKP | ≤ 0.2 |
| QLKM | 0.318 |
| QSKR | 0.979 |
| QPKR | 0.405 |
| QEKR | 0.285 |
| QLVR | 0.34 |

| Variant | one-hybrid fitness for binding NBS DNA |
| --- | --- |
| QDKR | 0.32 |
| QSKD | 0.203 |
| QSKP | 0.229 |
| QLKR | 0.932 |
| QGKR | 0.358 |
| QCKR | 1.08 |
| AWRM | ≤ 0.2 |
| VLCG | ≤ 0.2 |
| GDPR | ≤ 0.2 |
| GMNC | ≤ 0.2 |
| GYHN | ≤ 0.2 |
| GMFV | ≤ 0.2 |
| GDMV | ≤ 0.2 |
| PAFV | ≤ 0.2 |
| GFQR | ≤ 0.2 |
| KNLN | ≤ 0.2 |
| QAVR | 0.358 |
| QIKR | 0.853 |
| QAKR | 0.982 |
| QAKG | 0.313 |
| QIIR | ≤ 0.2 |
| QIVR | 0.271 |
| SPHS | ≤ 0.2 |
| GILL | ≤ 0.2 |

| Variant | one-hybrid fitness for binding NBS DNA |
| --- | --- |
| CSWG | ≤ 0.2 |
| VYLS | ≤ 0.2 |
| RVCH | ≤ 0.2 |
| RVRS | 0.577 |
| RVCY | ≤ 0.2 |
| RVCP | ≤ 0.2 |
| RVCT | 0.433 |
| RVCN | ≤ 0.2 |
| RVCR | 0.436 |
| RVCS | 0.444 |
| RVCM | ≤ 0.2 |
| RVCD | ≤ 0.2 |
| RVRN | ≤ 0.2 |
| RVYS | 0.351 |
| TIPT | ≤ 0.2 |
| LYLM | ≤ 0.2 |
| HSTN | ≤ 0.2 |
| NRKS | ≤ 0.2 |
| QRKS | 0.778 |
| QCVS | 0.381 |
| QSVS | 0.228 |
| DRKS | ≤ 0.2 |
| QRVS | 0.561 |
| QPVS | 0.202 |

| Variant | one-hybrid fitness for binding NBS DNA |
| --- | --- |
| QRKP | 0.404 |
| ANSS | ≤ 0.2 |
| LCGR | ≤ 0.2 |
| TETQ | ≤ 0.2 |
| TNPC | ≤ 0.2 |
| YPLP | ≤ 0.2 |
| YFGS | ≤ 0.2 |
| QNIT | ≤ 0.2 |
| ATQS | ≤ 0.2 |
| NPLV | ≤ 0.2 |
| WWKR | 0.203 |
| QRVP | ≤ 0.2 |
| QCKD | 0.337 |
| QRVD | ≤ 0.2 |
| QPKH | ≤ 0.2 |
| QRKH | 0.766 |
| QRVH | 0.387 |
| QRKN | 0.573 |
| QRVN | 0.259 |
| QRPH | ≤ 0.2 |
| QRKD | 0.377 |
| EGSD | ≤ 0.2 |
| SHRM | ≤ 0.2 |
| SFTP | ≤ 0.2 |

| Variant | one-hybrid fitness for binding NBS DNA |
| --- | --- |
| GMTV | ≤ 0.2 |
| AWKC | ≤ 0.2 |
| HLVG | ≤ 0.2 |
| QNYP | ≤ 0.2 |
| MSYR | ≤ 0.2 |
| KGQY | ≤ 0.2 |
| LHCR | ≤ 0.2 |
| RKVV | ≤ 0.2 |
| RPMF | ≤ 0.2 |
| YCQV | ≤ 0.2 |
| FVKY | ≤ 0.2 |
| QPHG | ≤ 0.2 |
| QCHM | ≤ 0.2 |
| QRHQ | 0.431 |
| QCHC | 0.238 |
| QCHG | ≤ 0.2 |
| QSHC | ≤ 0.2 |
| QSHQ | ≤ 0.2 |
| QCHQ | 0.269 |
| QRHC | 0.437 |
| QRHG | 0.403 |
| QSHM | ≤ 0.2 |
| QRHM | 0.438 |
| TMAD | ≤ 0.2 |

| Variant | one-hybrid fitness for binding NBS DNA |
| --- | --- |
| KMQL | ≤ 0.2 |
| QRHI | 0.358 |
| QRHH | 0.61 |
| QRHS | 0.718 |
| QPHH | ≤ 0.2 |
| QRHN | 0.437 |
| QCHH | 0.333 |
| QRHD | 0.294 |
| QRHF | 0.347 |
| QRHP | 0.303 |
| ATVR | ≤ 0.2 |
| ASPP | ≤ 0.2 |
| AERS | ≤ 0.2 |
| AVLE | ≤ 0.2 |
| HTYV | ≤ 0.2 |
| WTPE | ≤ 0.2 |
| PKNM | ≤ 0.2 |
| VQKH | ≤ 0.2 |
| SIHM | ≤ 0.2 |
| DQIS | ≤ 0.2 |
| AINC | ≤ 0.2 |
| PFAM | ≤ 0.2 |
| ERKR | 0.275 |
| REKR | 0.228 |

| Variant | one-hybrid fitness for binding NBS DNA |
| --- | --- |
| RRKR | 0.929 |
| RRVR | 0.699 |
| NEMS | ≤ 0.2 |
| SEDT | ≤ 0.2 |
| RTFF | ≤ 0.2 |
| RRDV | 0.223 |
| RCEV | ≤ 0.2 |
| RRKV | 0.694 |
| RNYV | ≤ 0.2 |
| RCKV | 0.23 |
| RCNV | ≤ 0.2 |
| RNEV | 0.385 |
| RRRV | 0.655 |
| RRYV | 0.254 |
| RCRV | 0.257 |
| RRVV | 0.229 |
| RRNV | 0.456 |
| AVRK | ≤ 0.2 |
| KHMG | ≤ 0.2 |
| LTMT | ≤ 0.2 |
| MTLT | ≤ 0.2 |
| VSMY | ≤ 0.2 |
| WPTG | ≤ 0.2 |
| TWNS | ≤ 0.2 |

| Variant | one-hybrid fitness for binding NBS DNA |
| --- | --- |
| VPYS | ≤ 0.2 |
| QQRW | 0.373 |
| QQFW | ≤ 0.2 |
| QQKW | 0.382 |
| QQDW | ≤ 0.2 |
| QQYW | ≤ 0.2 |
| QQVW | ≤ 0.2 |
| PDLF | ≤ 0.2 |
| GASG | ≤ 0.2 |
| IEFV | ≤ 0.2 |
| HVSS | ≤ 0.2 |
| QTYQ | ≤ 0.2 |
| QSRQ | 0.413 |
| QCRQ | 0.527 |
| QRIQ | ≤ 0.2 |
| QTRQ | 0.581 |
| QHRQ | 0.33 |
| QPRQ | ≤ 0.2 |
| QTCQ | ≤ 0.2 |
| QRYQ | 0.35 |
| QSDQ | ≤ 0.2 |
| QSYQ | ≤ 0.2 |
| QRRQ | 0.496 |
